Anthrax LT inh = inhibitors of anthrax lethal toxin internalization. Potency, µM (highest dose often 40 µM), usual class: inhibitors. AID 912. 70,000 compounds, 0.67% hits. Cells, anthrax lethal toxin internalization, FRET ratio (460/530); further: nearly all actives have a fitted effect of over 50% in size
AmpC inh det = AmpC beta-lactamase inhibition, detergent assay; 71,000 compounds, 0.09% hits; P00811; Potency, µM (top dose mostly 28.7 µM); AID 584; purified AmpC, nitrocefin hydrolysis with detergent; active means well fitted curve in the direction sought with a large enough effect; inconclusive means small, poorly fitted or top-dose-only effect
Target sequence (P00811 whole entry, looked up): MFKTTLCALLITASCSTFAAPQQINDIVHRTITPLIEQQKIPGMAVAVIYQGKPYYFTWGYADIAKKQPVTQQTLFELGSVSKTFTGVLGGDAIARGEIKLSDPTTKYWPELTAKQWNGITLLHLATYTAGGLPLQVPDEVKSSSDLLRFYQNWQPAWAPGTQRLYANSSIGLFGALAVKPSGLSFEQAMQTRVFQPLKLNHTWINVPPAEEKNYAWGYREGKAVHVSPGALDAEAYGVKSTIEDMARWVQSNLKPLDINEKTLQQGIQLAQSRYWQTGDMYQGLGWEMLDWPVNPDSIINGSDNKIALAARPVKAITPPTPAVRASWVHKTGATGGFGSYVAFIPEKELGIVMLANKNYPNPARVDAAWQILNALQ
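E. coli AmpC (5.3 nM) in 20 mM phosphate pH 7.0 with 0.01% Triton X-100, preincubated 15 min RT with compound; nitrocefin (2 uL of 800 uM stock) hydrolysis followed by 480 nm absorbance every 20 s over 4 min.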
Prx2 Sm inh = blocks S. mansoni peroxiredoxin 2 enzymatic activity; Potency, µM; S. mansoni Prx2 activity coupled to TGR/GSH (TGR is thioredoxin glutathione reductase), NADPH fluorescence loss, qHTS; 65,000 compounds, 0.07% hits; AID 448
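Prx2 activity was followed as the loss of NADPH fluorescence (ex 365/em 450 nm), read every 30 sec for 8 min after H2O2 start. The enzyme mix (50 nM Prx2, 25 nM TGR, GSH, NADPH; pH 7.4 phosphate buffer) was incubated with compound for 15 min at room temperature first.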
AmpC nodet inh = inhibitors of E. coli AmpC beta-lactamase without detergent. P00811. AmpC nitrocefin hydrolysis, absorbance 480 nm, no detergent. Potency, µM (doses to about 28.7 µM). 71,000 compounds, 1.8% hits. AID 585
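AmpC, 20 mM phosphate pH 7.0; 15 min cpd preinc, RT; start with nitrocefin (800 uM stock); A480 kinetic read, 20 s intervals, 4 min. No-enzyme wells = negative control.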
A number is an active result; ! = a repeat was not active; [ ] = dose if it differs, or a comment. In the library only some 2.4% were active in any assay of this set; here they are far more common. Unless noted, the call rests on the fitted dose curve.

How did CC(C)(C)c1ccc(O)c(C[N+](C)(C)C)c1 do in these assays?
Anthrax LT inh: inconclusive; AmpC inh det: inactive[5.75 µM]; Prx2 Sm inh: inactive; AmpC nodet inh: inactive[5.75 µM]

How did O=C(c1ccco1)N1CCCC(c2nc(-c3ccc(S(=O)(=O)NCc4ccccc4)cc3)no2)C1 (configuration not stated) do in these assays?
Anthrax LT inh: 13µM; AmpC inh det: inactive; Prx2 Sm inh: inactive; AmpC nodet inh: inactive

What do the screens show for `Oc1c(Cl)cc(C(c2cc(Cl)c(O)c(Cl)c2)C(c2cc(Cl)c(O)c(Cl)c2)c2cc(Cl)c(O)c(Cl)c2)cc1Cl`?
Anthrax LT inh: inactive[8 µM]; AmpC inh det: inactive[5.75 µM]; Prx2 Sm inh: inactive; AmpC nodet inh: inactive[5.75 µM]

How did COC(=O)[C@H](C)NC(=O)[C@@H](C)CO do in these assays?
Anthrax LT inh: inactive[8 µM]

What do the screens show for `CNCC[C@H](Oc1ccccc1C)c1ccccc1`?
Anthrax LT inh: inactive; AmpC inh det: inactive; Prx2 Sm inh: inactive; AmpC nodet inh: inactive

How did COc1ccc(-c2noc(C3CCCN(C(=O)CCc4ccccc4)C3)n2)cc1 (configuration not stated) do in these assays?
Anthrax LT inh: inactive; AmpC inh det: inactive; Prx2 Sm inh: inactive; AmpC nodet inh: inactive

What do the screens show for `O=C(Cn1c(=O)oc2ccccc21)N1CCN(c2ccc(N3CCOCC3)nn2)CC1`?
Anthrax LT inh: inactive; AmpC inh det: inactive; Prx2 Sm inh: inactive; AmpC nodet inh: 2.5µM[single pt active]

Results for Nc1c(S(=O)(=O)O)cc(Nc2ccc(Nc3nc(Cl)nc(Nc4ccc(S(=O)(=O)O)cc4)n3)c(S(=O)(=O)O)c2)c2c1C(=O)c1ccccc1C2=O ?
Anthrax LT inh: inconclusive; AmpC inh det: 13µM; Prx2 Sm inh: inactive; AmpC nodet inh: inactive

Results for O=C(COc1ccc(Cl)cc1)Nc1nc(-c2cccs2)cs1 ?
Anthrax LT inh: 10µM; AmpC inh det: inactive; Prx2 Sm inh: inactive; AmpC nodet inh: inconclusive

How did Cc1cccc2cc(C#N)c(SCC(=O)N3CC(=O)Nc4ccccc43)nc12 do in these assays?
Anthrax LT inh: inactive; AmpC inh det: inactive; Prx2 Sm inh: inactive; AmpC nodet inh: 16µM[single pt active]

How did O=c1nc2s/c(=C\c3ccco3)c(=O)n2nc1Cc1ccc(F)cc1 do in these assays?
Anthrax LT inh: inactive; AmpC inh det: inactive; Prx2 Sm inh: inactive; AmpC nodet inh: 10µM[single pt active]

How did CC[C@@]12CCCN3CC[C@@]4(c5ccc(OC)c(O)c5N(C(C)=O)[C@H]4CC1)[C@H]32 do in these assays?
Anthrax LT inh: inactive; AmpC inh det: inactive; Prx2 Sm inh: inactive; AmpC nodet inh: inactive

Results for O=C(CN1CCN(Cc2ccc(F)cc2)C1=O)NCc1cccs1 ?
Anthrax LT inh: inactive; AmpC inh det: inactive; Prx2 Sm inh: inactive; AmpC nodet inh: inactive

Results for O=C(NCCc1ccccc1)c1noc2c1CCc1ccccc1-2 ?
Anthrax LT inh: inactive; AmpC inh det: inactive; Prx2 Sm inh: inactive; AmpC nodet inh: inactive

What do the screens show for `O=C(CN1CC(c2ccccc2)CC1=O)Nc1ccc2c(c1)OCO2` (configuration not stated)?
Anthrax LT inh: inactive; AmpC inh det: inactive; Prx2 Sm inh: inactive; AmpC nodet inh: inactive

Results for O=C(CN1CC(c2ccccc2)CC1=O)NCc1ccc(F)cc1 (configuration not stated) ?
Anthrax LT inh: inactive; AmpC inh det: inactive; Prx2 Sm inh: inactive; AmpC nodet inh: 4µM[single pt active]

What do the screens show for `COc1ccc2c(c1)CCc1c(C(=O)Nc3cc(C)n(Cc4ccc(Cl)cc4)n3)noc1-2`?
Anthrax LT inh: inactive; AmpC inh det: inactive; Prx2 Sm inh: inactive; AmpC nodet inh: 7.9µM

How did COc1ccc(NC(=O)CN2CC(c3ccccc3)CC2=O)cc1OC (configuration not stated) do in these assays?
Anthrax LT inh: inactive; AmpC inh det: inactive; Prx2 Sm inh: inactive; AmpC nodet inh: 4µM[single pt active]

How did Oc1c(Cl)cc(Cl)cc1Sc1cc(Cl)cc(Cl)c1O do in these assays?
Anthrax LT inh: 3.2µM; AmpC inh det: inactive; AmpC nodet inh: inconclusive

How did Oc1cc(Cl)c(Cl)c(Cl)c1 do in these assays?
Anthrax LT inh: 13µM; AmpC inh det: inactive; AmpC nodet inh: inactive

How did CCC(NC(=O)OC(C)(C)C)C(=O)Oc1ccc2c3c(c(=O)oc2c1)CCC3 (configuration not stated) do in these assays?
AmpC inh det: inactive; Prx2 Sm inh: 55; AmpC nodet inh: inactive

How did Cn1c(=O)c2[nH]cnc2n(C)c1=O.[CH2-][C@H](Cc1cccc2cc(C(=O)O)c(=O)oc12)OC.[Hg].[OH-] do in these assays?
Anthrax LT inh: inconclusive; AmpC inh det: inactive[5.75 µM]; Prx2 Sm inh: inconclusive; AmpC nodet inh: inactive[5.75 µM]

Results for O=C(Oc1ccc2c3c(c(=O)oc2c1)CCCC3)c1ccco1 ?
Anthrax LT inh: inconclusive; AmpC inh det: inactive; Prx2 Sm inh: 55; AmpC nodet inh: inactive

What do the screens show for `CN(C)NC(=O)CCC(=O)O`?
Anthrax LT inh: inactive; AmpC inh det: inactive; AmpC nodet inh: inactive

How did Oc1cc(Cl)c(Cl)cc1Cl do in these assays?
Anthrax LT inh: inconclusive; AmpC inh det: inactive; AmpC nodet inh: inactive

Results for COC(=O)N1CCN(C(=O)Cc2ccc(Cl)c(Cl)c2)[C@H](CN2CCCC2)C1 ?
Anthrax LT inh: inconclusive; AmpC inh det: inactive; Prx2 Sm inh: 14!; AmpC nodet inh: inactive

Results for CC[C@H](C(=O)[C@H](C)[C@H](O)[C@H](C)CCc1ccc(C)c(O)c1C(=O)O)[C@H]1O[C@](CC)([C@@H]2CC[C@@](O)(CC)[C@H](C)O2)C[C@H]1C ?
Anthrax LT inh: 0.32µM; AmpC inh det: inactive; Prx2 Sm inh: inactive; AmpC nodet inh: inactive

What do the screens show for `COc1ccc2c(c1)CCc1c(C(=O)NCc3ccc(F)cc3)noc1-2`?
Anthrax LT inh: inconclusive; AmpC inh det: inactive; Prx2 Sm inh: inactive; AmpC nodet inh: 4µM[single pt active]

Results for COc1ccc(C(=O)O[C@H]2CC[C@@]3(C)[C@H]4CC[C@H]5[C@]3(C[C@]3(O)[C@H]6CN7C[C@H](C)CC[C@H]7[C@](C)(O)[C@]6(O)[C@H](O)C[C@]53O)O[C@]24O)cc1OC ?
Anthrax LT inh: inactive[8 µM]; AmpC inh det: inactive[5.75 µM]; Prx2 Sm inh: inactive; AmpC nodet inh: inactive[5.75 µM]

Results for O=C(Cc1ccccc1)Nc1nc(-c2cccs2)cs1 ?
Anthrax LT inh: inconclusive; AmpC inh det: inactive; Prx2 Sm inh: inactive; AmpC nodet inh: inconclusive

What do the screens show for `Cc1cccc2cc(C#N)c(SCC(=O)N3CCC(C)CC3)nc12`?
Anthrax LT inh: inactive; AmpC inh det: inactive; Prx2 Sm inh: inactive; AmpC nodet inh: inactive

How did COc1ccc2c(c1)CCc1c(C(=O)NCCc3ccc(OC)c(OC)c3)noc1-2 do in these assays?
Anthrax LT inh: inactive; AmpC inh det: inactive; Prx2 Sm inh: inconclusive; AmpC nodet inh: inactive

How did Oc1c(Cl)c(Cl)cc(Cl)c1Cl do in these assays?
Anthrax LT inh: inactive; AmpC inh det: inactive; AmpC nodet inh: inactive

How did COc1ccc(OCc2nnc3n2N=C(c2ccc(Br)cc2)CS3)cc1 do in these assays?
Anthrax LT inh: inconclusive; AmpC inh det: inactive; Prx2 Sm inh: inactive; AmpC nodet inh: 4µM[single pt active]

What do the screens show for `CCCNC(=O)c1noc2c1CCc1ccccc1-2`?
Anthrax LT inh: inactive; AmpC inh det: inactive; Prx2 Sm inh: inactive; AmpC nodet inh: 3.2µM[single pt active]

Results for O=S(=O)(O)[C@@H](CO)c1ccccc1 (tested in a mixture with another compound) ?
Anthrax LT inh: inactive[8 µM]; AmpC inh det: inactive[5.75 µM]; Prx2 Sm inh: inactive; AmpC nodet inh: inactive[5.75 µM]

Screens deposited in PubChem by National Center for Advancing Translational Sciences (NCATS).
